The values that follow come from PubChem BioAssay AID602393 (Broad Institute, 2012).

Each structure is given as a SMILES string. Hit rate of the full screen: of about 350,000 compounds, about 7,000 (2%) were called active. Rule as the data show it: active = activation above about 40%; inconclusive = no clear call, values can overlap the other calls; inactive = below that. For the sample, actives were picked, then their nearest neighbours and some compounds at random.

This assay can be described thus: raisers of Bmi1 knock-in reporter signal – mouse ES cells, Bmi1 luciferase knock-in, single point, esBAF inhibitor project, primary screen (AID 602393).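 Also: 0% = median of the plate's neutral control wells and 100% = double that signal; a rise in the Bmi1 reporter signal indicates esBAF inhibition.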 As to conditions: 24 h, at 12.5 µM, active compounds read high, 100% = twice the neutral-well signal.
As to `COc1cccc(S(=O)(=O)Nc2ccc3c(c2)[C@@H]2C[C@@H](CC(=O)NC4CCCCC4)O[C@H](CO)[C@@H]2O3)c1`, the reporter increase is 9.31% (inactive).
Next, `O=C(C1CCC(=O)N(C2CC2)C1)N1CCN(c2ccc(Cl)cc2)CC1` (stereo not drawn): -7.88% (inactive); `CCOc1ccccc1/C=N/Nc1nc2ccccc2o1`: 25.5% (inactive); `CCCN(C)C[C@@H]1Oc2cc(-c3ccc(C)cc3)ccc2S(=O)(=O)N([C@@H](C)CO)C[C@H]1C`: -1.82% (inactive).
The figure for `Cc1ccc(S(=O)(=O)NCC[C@H]2CC[C@@H](NC(=O)C3CCOCC3)[C@@H](CO)O2)cc1` is -2.84% (inactive); for `O=C(N/N=C/c1c[nH]c2ccccc12)c1ccccc1O` it is 51.9% (active).
Next, `O=C(O)C[C@@H]1C[C@@H]2c3cc(NC(=O)Nc4ccccc4)ccc3O[C@@H]2[C@H](CO)O1`: 2.21% (inactive).
As for `CC(C)n1c(=O)[nH]c2cc(C(=O)Nc3ccccc3)ccc21`, the reporter increase was 46.7% (active).
Consider `CNC(=O)C[C@H]1CC[C@@H]2[C@@H](COc3ccc(NC(=O)c4ccc(F)c(F)c4)cc3C(=O)N2C)O1`, for which the reporter increase is 0.615% (inactive).
The figure for `O=S(=O)(N[C@H]1CC[C@@H](CCNS(=O)(=O)c2ccccc2Cl)O[C@@H]1CO)c1ccccc1` is 2.98% (inactive); for `Cc1ccc(C)c(NC2=NCC(=O)N2c2ccc3c(c2)OCCO3)c1` it is 47.5% (active).
The figure for `Cc1nn(C(C)C(=O)NCCC2=CCCCC2)c(=O)c2nn(-c3ccccc3)c(C)c12` (stereo not drawn) is 21% (inactive); for `COc1ccc(NC(=O)Nc2cccc3c2O[C@H](CN(C)Cc2ccc(Cl)c(Cl)c2)[C@H](C)CN([C@@H](C)CO)C3=O)cc1` it is 4.75% (inactive); for `CC1CCc2c(sc3nc4n(c(=O)c23)CCS4)C1` (stereo not drawn) it is 46.4% (active).
Next, `C[C@@H]1CCCCO[C@@H](CN(C)S(=O)(=O)c2ccc(F)cc2)[C@@H](C)CN([C@@H](C)CO)C(=O)c2cc(NC(=O)Nc3ccc(F)cc3)ccc2O1`: 3.89% (inactive).
Regarding `COc1ccccc1N1CCN(/N=C/c2ccc(O)cc2O)CC1`, the reporter increase was 60.9% (active).
Next, `COc1ccc(-c2ccc([C@@H]3[C@@H](C#N)N(C(=O)C4CCCCC4)[C@H]3CO)cc2)cc1`: 9.6% (inactive).
On to `COCCCN1C(=O)c2ccc(C(=O)OCC(=O)NCc3ccccc3OC)cc2C1=O`, for which the reporter increase was -0.788% (inactive).
Next, `Cc1cc(NC(=O)c2cc3ccccc3o2)no1`: 20.5% (inactive); `O=C(COC(=O)c1ccc(F)cc1)NCCCc1ccccc1`: -1.61% (inactive); `O=C(Nc1ccc(F)cc1)C(=O)c1cn(CC(=O)N2CCOCC2)c2ccccc12`: 41% (active).
Next, `COc1ccccc1-c1cccc(-c2nc(C(=O)N3CCN(C)CC3)cc3c2[C@H](CCO)N([S@@](=O)C(C)(C)C)C3)c1`: -0.462% (inactive).
On to `O=C(N[C@H]1CC[C@@H](CCNC(=O)C2CCC2)O[C@@H]1CO)c1ccncc1`, for which the reporter increase was -1.2% (inactive).
The figure for `Cc1ccc(S(=O)(=O)/N=C(/Nc2ccccn2)c2ccc(Cl)cc2)cc1` is 45.6% (active); for `C[C@@H]1CCCCO[C@@H](CN(C)C(=O)Cc2ccccc2)[C@H](C)CN([C@@H](C)CO)C(=O)c2cc(NC(=O)Nc3ccc(F)cc3)ccc2O1` it is 1.88% (inactive); for `CSc1ncc(C(=O)NCCCc2ccccc2)c(C)n1` it is 5.19% (inactive).
The figure for `CCn1ccnc1CN(C)C(=O)c1ccc2nc(Cc3ccc(OC)cc3)oc2c1` is -2.21% (inactive); for `CCOC(=O)Cc1csc(NC(NC(=O)OCC)(C(F)(F)F)C(F)(F)F)n1` it is -0.744% (inactive).
The figure for `CCc1ccc(/C=C2\SC(N3CCOCC3)=NC2=O)cc1` is 6.21% (inactive); for `COc1ccc(OCc2ccc(-c3nc4ccccc4c(=O)n3N)o2)cc1` it is 54.8% (active).
For `CC(=O)Nc1ccc2c(c1)C(=O)N(C)[C@@H]1CC[C@H](CC(=O)NCc3ccccc3)O[C@H]1CO2`, the reporter increase was -6.55% (inactive).
Next, `COc1ccc(C(=O)OCC(=O)Nc2cc(C)on2)cc1F`: 0.512% (inactive); `COc1ccc(C2CC(c3cccc(OC)c3)=NN2c2ccc(S(N)(=O)=O)cc2)cc1` (stereo not drawn): 4.76% (inactive); `Cc1ccc(S(=O)(=O)N(CC(=O)N/N=C/c2ccc(F)cc2)c2cccc3cccnc23)cc1`: 0.787% (inactive).
With `O=C(Cc1ccc(F)cc1)N/N=C/c1ccc2c(c1)OCO2`, the reporter increase was 52.6% (active).
Next, `COc1ccc(S(=O)(=O)N(C)C[C@@H]2OCCCC[C@H](C)Oc3ccc(NC(=O)Nc4ccccc4)cc3C(=O)N([C@H](C)CO)C[C@H]2C)cc1`: 6.53% (inactive); `C/C=C/c1ccc([C@H]2[C@@H](CO)N(C(C)=O)[C@H]2CNC(=O)c2ccncc2)cc1`: 2.82% (inactive); `CCOC(=O)N1CCN(S(=O)(=O)c2ccc(OC)cc2)CC1`: -4.19% (inactive).
Next, `C[C@@H]1CN([C@@H](C)CO)S(=O)(=O)c2ccc(/C=C/c3ccccc3)cc2O[C@@H]1CN(C)C(=O)Nc1cc(F)ccc1F`: 2% (inactive); `Cc1cccc(N2O[C@H]3C=CC2CCCC3)n1`: 56.9% (active).
The figure for `COC(=O)CSc1nc(C)c2ccc(OC)cc2n1` is -3.51% (inactive); for `O=C(NC[C@@H]1N[C@@H](CO)[C@H]1c1ccc(-c2cccnc2)cc1)c1cccc(F)c1` it is 5.54% (inactive).
In the case of `Cc1nn(-c2ccccc2)c(Cl)c1/C=N/NC(=O)c1nn(C)cc1[N+](=O)[O-]`, the reporter increase was 52.5% (active).
Next, `C[C@H](O)C#Cc1ccc2c(c1)O[C@H](CN(C)C)[C@@H](C)CN([C@H](C)CO)S2(=O)=O`: -3.76% (inactive); `COCCNC(=O)C[C@@H]1C[C@@H]2c3cc(NC(=O)Nc4ccc(C(F)(F)F)cc4)ccc3O[C@@H]2[C@@H](CO)O1`: -4.42% (inactive); `C[C@H](CO)N1C[C@H](C)[C@@H](CN(C)C(=O)Nc2ccc3c(c2)OCO3)Oc2ccc(NS(=O)(=O)c3ccc(Cl)cc3)cc2CC1=O`: -3.55% (inactive).
As to `CN1CCc2ccccc2C1Cc1ccccc1NC(=O)c1sc2ccccc2c1Cl` (stereo not drawn), the reporter increase was 51% (inactive).
With `CCOc1cccc(C(=O)Nc2cnn(Cc3ccccc3)c2)c1`, the reporter increase is 13% (inactive).
With `CCCN(C)C[C@H]1Oc2ncc(-c3cccnc3)cc2C(=O)N([C@@H](C)CO)C[C@@H]1C`, the reporter increase is 5.67% (inactive).
Next, `C[C@@H]1CCCCO[C@H](CN(C)C(=O)CCCN(C)C)[C@H](C)CN([C@@H](C)CO)C(=O)c2cc(NS(=O)(=O)c3ccc(Cl)cc3)ccc2O1`: 2.25% (inactive); `CSc1ccccc1OCc1cc(C(=O)N(C)CCc2c(C)n[nH]c2C)no1`: -2.74% (inactive).
The figure for `C[C@@H]1CN([C@H](C)CO)C(=O)c2c(c3ccccc3n2C)-c2ccccc2CO[C@H]1CN(C)C(=O)c1ccncc1` is 1.87% (inactive).
Turning to `Cc1ccnc(NC(=O)c2ccc(Cl)c([N+](=O)[O-])c2)c1`, the reporter increase is 30.4% (inactive).
Next, `COCCN1CCN(C(=O)c2cc(COc3ccc(F)cc3Cl)on2)CC1`: -1.67% (inactive); `CCS(=O)(=O)Nc1ccc2c(c1)C(=O)N(C)C[C@@H](OC)[C@@H](C)CN(C(=O)COC)[C@H](C)CO2`: -2.28% (inactive); `O=C(/C=C/c1ccc(Cl)cc1Cl)NCc1ccco1`: 44.2% (active).
Next, `O=C(COC(=O)c1ccccc1C(=O)c1ccccc1)c1ccco1`: -5.33% (inactive); `CCOC(=O)c1cc2ccccc2n1CC(=O)c1ccccc1`: 2.35% (inactive); `CNS(=O)(=O)c1ccc(NC(=O)Nc2ccc3c(c2)OCO3)cc1`: 52.5% (active).
Next, `C[C@H](CO)N1C[C@H](C)[C@H](CN(C)Cc2ccc(C(F)(F)F)cc2)Oc2ccc(NC(=O)CCCCCC(=O)Nc3ccccc3N)cc2CC1=O`: -12.1% (inactive); `COc1ccc(-c2cc3ncccc3cn2)cc1`: 10.9% (inactive); `Cc1nonc1C(=O)N/N=C/c1ccc(O)cc1`: 50.7% (active).
Turning to `N=c1c2c(-c3ccccc3)c(-c3ccccc3)n(Cc3ccccc3)c2ncn1CCCO`, the reporter increase is -11.6% (inactive).
With `C[C@H](CO)N1C[C@H](C)[C@@H](CN(C)Cc2ccc(Oc3ccccc3)cc2)OCc2cn(nn2)CCCC1=O`, the reporter increase is 0.422% (inactive).
Next, `COc1ccc(C(=O)NC2=NCCS2)c(OC)c1`: -5.27% (inactive).
Next, `O=C(O)c1cc([N+](=O)[O-])c(Nc2cccc3ccccc23)c([N+](=O)[O-])c1`: 15.6% (inactive); `CN1CCN(C(=O)C[C@H]2C[C@@H]3c4cc(NC(=O)NC5CCCC5)ccc4O[C@@H]3[C@@H](CO)O2)CC1`: -0.346% (inactive); `O=C(C[C@@H]1C[C@H]2c3cc(NC(=O)NC4CCCC4)ccc3O[C@H]2[C@H](CO)O1)NCc1cc(F)ccc1F`: 5.15% (inactive).
As for `CCOc1ccc(C(=O)Nc2ccc(CN3CCOCC3)cc2)cc1Cl`, the reporter increase was 9.32% (inactive).
The figure for `CC(C)c1cccc(-c2csc(C(O)c3ccccc3)n2)c1` (stereo not drawn) is 38.6% (inactive); for `Cn1cccc1C(=O)N1CCc2ccccc2C1` it is 28.8% (inactive).
Take `Cc1noc(C)c1NC(=O)N(C)C[C@@H]1Oc2ccc(NS(=O)(=O)c3ccc(Cl)cc3)cc2C(=O)N([C@@H](C)CO)C[C@H]1C`: the reporter increase was -6.44% (inactive).
Next, `O=C(C[C@@H]1C[C@@H]2c3cc(NC(=O)C4CCC4)ccc3O[C@@H]2[C@@H](CO)O1)NCCN1CCCCC1`: 1.69% (inactive); `CCOC(=O)c1c(C)nc2c(c1C)c(=O)oc1ccccc12`: 43.1% (active).
The figure for `O=C(Nc1ncccc1O)c1ccc(C(=O)c2ccccc2)cc1` is 21.1% (inactive).
For `CCC(=O)N[C@H]1CC[C@@H](CC(=O)NCc2cc(F)cc(F)c2)O[C@@H]1CO`, the reporter increase was 0.353% (inactive).
Next, `Cc1noc(C)c1NC(=O)N[C@@H]1C=C[C@H](CC(=O)N2CCCCC2)O[C@H]1CO`: -4.9% (inactive).
Next, `CC(C)NC(=O)N[C@@H]1CC[C@H](CC(=O)NCCN2CCCC2)O[C@@H]1CO`: -2.08% (inactive).
